Hit rate of the full screen: of about 69,000 compounds, about 8,600 (12%) showed an effect of 50% or more. The full list was thinned out, with strong results kept by preference.

This is an account of results in ChEMBL document CHEMBL4513216, “Probing the Open Global Health Chemical Diversity Library for Multistage-Active Starting Points for Next-Generation Antimalarials” (ACS Infect Dis, 2020).

In this assay the test system is Plasmodium berghei. Description: Screen against P. berghei liver stage (PbLuc), transformed with Luciferase, at 10uM. The assay is classed as functional, HepG2. The following applies: tested at 10 uM.
With `Cc1nc(C)n(CC(=O)N2CCc3ncc(Cl)cc3C2)n1`, the INHIBITION was 8.72%.
Turning to `Cc1nc(Nc2nncs2)cc(C2CCCN2)n1` (stereo unspecified), the INHIBITION is reported as -8.275%.
Take `COCCN(Cc1sccc1C)c1nc(C)nc2sccc12`: the INHIBITION is recorded as 14.6%.
With `Cc1nc(COc2cccc(C#N)c2)no1`, the INHIBITION was determined as 54.4%.
Consider `CCS(=O)(=O)N1C[C@@H]2COC[C@@H](Cc3nc(C)no3)[C@@H]2C1`, for which the INHIBITION is reported as 12.1%.
Next, `CCC(NC(=O)NCc1cccc(N(C)C)n1)c1cccs1` (stereo unspecified): -6.46%.
The value for `CO[C@@H]1CCN(Cc2nccs2)C[C@@H]1Cc1cccc(C)c1` was 54.4%; that for `Cc1ncc2c(n1)CN(C(C(N)=O)c1ccccc1)CC2` (stereo unspecified) was -40.4%; that for `CCn1c2c(ccc1=O)CC(NCc1cnn(C)c1)CC2` (stereo unspecified) was 12.2%.
As for `O=C(O)[C@@H]1CN(C(=O)c2ccc(Cl)cc2)C[C@H]1c1cccc(F)c1`, the INHIBITION is recorded as 13.3%.
Next, `CCC(C)(CC(=O)O)NC(=O)Cc1ccccc1Br` (stereo unspecified): -49.7%.
The value for `CCn1nc(C)cc1C(=O)N1C[C@@H]2C[C@@H](C)O[C@@H]2C1` was 1.7%.
`O=C(CN1CCOC(Cn2cccn2)C1)NCc1ccccn1` (stereo unspecified): the INHIBITION was 11.2%.
The value for `CCN(CC)Cc1cc(C(=O)N2CCC3(CC2)NCCNC3=O)c(C)o1` was 12.4%; that for `Cc1ccc(CNC2CCc3[nH]c(=O)ccc3C2)cc1C` (stereo unspecified) was 40.1%; that for `Cc1noc([C@@H]2C[C@H](NC(=O)NC(C)C)CN2C)n1` was 50.2%.
Consider `CCN(CC)CCNC(=O)CCc1c(C)nn(-c2ccc(Cl)cc2)c1C`, for which the INHIBITION was 63.9%.
Next, `CN(Cc1ccsc1)C(=O)Nc1ccc(=O)n(C)c1`: 47.4%; `N#Cc1cccc(CN2C[C@H](NC(=O)C3CC3)[C@H]3OCCC[C@H]32)c1`: 35.8%; `NCC1CCC(C(NC(=O)c2cccc(F)c2)c2ccccn2)CC1` (stereo unspecified): 14.4%.
As for `CCn1nc(C)c(C(=O)N2CCC(Nc3ccc(C)nn3)CC2)c1C`, the INHIBITION was determined as 17.5%.
Next, `CCc1nnsc1C(=O)N1CCCC(n2ccnc2C(C)C)C1` (stereo unspecified): 53.9%.
`CCS(=O)(=O)N1CCc2onc(COc3ccccn3)c2C1`: the INHIBITION is 3.88%.
The value for `CN1C(=O)CN(C(=O)c2ccc(=O)n(C)c2)c2ccccc21` was 60.5%; that for `Cc1ccc(C(=O)N(CCC#N)Cc2ccccn2)cc1C` was 5.48%; that for `CS(=O)(=O)N1CC[C@]2(O)CCN(c3ccnc(N)n3)C[C@@H]2C1` was 20.8%.
Regarding `CCOCc1nn(CC2CC2)c2c1CN(Cc1cccs1)CC2`, the INHIBITION was 64.7%.
With `Cn1nc(C(=O)N2CCCC2)c2c1CN(CC1CCOCC1)C2`, the INHIBITION was 21.6%.
Next, `Cc1cccc(CN2CCCC2c2cccc(CCC(=O)O)n2)c1` (stereo unspecified): 51.5%.
The value for `CCn1ccc(NC(=O)CCn2nc(C)c3ccccc32)n1` was -21.3%; that for `Fc1cnc(N2CCCC3(CCN(Cc4ccco4)C3)C2)nc1` (stereo unspecified) was -3.88%; that for `Cc1cnc(NC(=O)N2CCCCCC2)s1` was -9.54%.
The value for `CCC(c1ccccc1)S(=O)(=O)CCO` (stereo unspecified) was 61.8%.
In the case of `O=C(COc1cccc(F)c1)N1C[C@@H](CN2CCCC2)C[C@H](CO)C1`, the INHIBITION was -1.315%.
For `O=C(c1coc(COc2cccc3cnccc23)n1)N1CCCCCC1`, the INHIBITION is 84.1%.
The value for `CCC(CN1CCCC1)n1cncc1-c1cnn(-c2ccccc2)c1` (stereo unspecified) was 33.95%; that for `CCC(CO)N(Cc1cccs1)C(=O)Cc1ccc(O)cc1` (stereo unspecified) was 71.1%; that for `CCn1ccc2ccnc(CC3CN(C(=O)Cn4ccnc4C)C3)c21` was 6.26%.
The value for `c1ccc(-c2noc(CNC3CCCN(c4cccnn4)C3)n2)nc1` (stereo unspecified) was 45.4%; that for `CN1CCCC1c1nccnc1-c1ccc(C(=O)O)cc1` (stereo unspecified) was -14.2%; that for `NC(=O)CN1CC2(CCC1=O)CCN(Cc1ccc(F)cc1Cl)CC2` was 31.7%.
Next, `CN(C)C(=O)c1c[nH]nc1-c1ccc(CNC(=O)c2cnccn2)cc1`: 0.5%; `O=C(NCC(=O)N1CCCC(c2ccccc2)CC1)c1ccoc1` (stereo unspecified): 23.4%; `Cc1ccc(C2c3c(n[nH]c3C)N=C3COC(=O)C32)cc1C` (stereo unspecified): 55.3%.
As for `Cc1cc(C)n(CC2CCCN2C(=O)c2cccc(C#N)c2)n1` (stereo unspecified), the INHIBITION was found to be -3.585%.
The value for `CC(O)Cc1cn(CC2CCN(c3nccc4occc34)CC2)nn1` (stereo unspecified) was 11.8%; that for `Cn1cnc(S(=O)(=O)N2CCCc3cccc(F)c32)c1Cl` was 39.7%; that for `Clc1cc(N2CCN(C3CCOCC3)CC2)nc2[nH]ccc12` was 5.91%.
`CCS(=O)(=O)NC1CCCN(c2ccc(F)cc2C)C1=O` (stereo unspecified): the INHIBITION was 5.29%.
The value for `CCCC(=O)N(C)c1cccc2ncccc12` was 77.8%.
As for `CN(Cc1noc(C2CC2)n1)C1CCN(CCn2cc(C#N)cn2)C1` (stereo unspecified), the INHIBITION is 37.4%.
Next, `CC(=O)c1ccc(-c2cnn(CC(=O)Nc3cc(C)nn3C)c2)nc1`: 28.7%.
Next, `Cn1nnc2c(sc3nc(N4CCOCC4)c4c(c32)CCC4)c1=O`: 13.8%; `Cc1oc(C(=O)O)cc1S(=O)(=O)Nc1cc(F)ccc1F`: 21%.
`COc1ccc(F)cc1C(=O)N1C[C@@H]2CC[C@H]1CN(c1ncccn1)C2`: the INHIBITION is listed as 10.7%.
`CN(C)CCNCCC(Cc1ccccc1)C1CCOC(C)(C)C1` (stereo unspecified): the INHIBITION was determined as 23.1%.
Consider `CSc1ccc(-c2nc(CN3CCC(NC(C)=O)C3)c(C)o2)cc1` (stereo unspecified), for which the INHIBITION amounted to 66.8%.
On to `Cc1nn(-c2ccccc2)c2c1c(C(F)F)cc(=O)n2CC(=O)O`, for which the INHIBITION is recorded as 36.35%.
As to `CCn1ncnc1CN1CCC(CNC(=O)c2cccnc2O)C1` (stereo unspecified), the INHIBITION is on record as -11.3%.
As for `COc1cccc(CNCc2cccnc2-n2cccn2)c1OC`, the INHIBITION is given as 16.2%.
The value for `Cc1ncc(-c2ccnc(NC3CC3)n2)c(-c2cccnc2)n1` was 2.6%; that for `CCCc1noc(CN(C)Cc2ccc3c(c2)OCO3)n1` was 19.3%.
Next, `Fc1ccc(F)c(CN2CCC(c3cnccn3)CC2)c1`: 34.1%.
With `CCn1cc(-n2cc3nc(N)[nH]cc-3c2=O)cn1`, the INHIBITION is reported as -8.69%.
The value for `Cc1ncccc1CNCC1COC2(CCCCC2)O1` (stereo unspecified) was 74.9%; that for `CC(C)COC[C@@H]1CC[C@H]2[C@H](CCN2C(=O)c2ccncc2F)O1` was 13.5%.
